Sampled rows, rich in hits. Any-hit rate of the full collection: about 7.1%.
SW480 rerep = induces DNA re-replication in SW480 colon adenocarcinoma cells; SW480 DNA re-replication, Hoechst DNA content imaging, 48 h; Potency, µM (series often up to 46.1 µM), without a hit: at the top dose re-replication activation, usual class: activators; 340,000 tested, 1.8% active; AID 624297; also: % of control where 0% means no effect; nearly all actives have a fitted effect of over 55% in size
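SW480 cells exposed to compounds for 48 hr at 37 C, 5% CO2, then Hoechst-stained 40 min. Nuclear DNA content imaged by fluorescence scanning (405 nm excitation, 500-530 nm emission); re-replication scored as increased high-intensity nuclei.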
MCF10A rerep = DNA re-replication induction in MCF 10a cells. MCF 10A DNA re-replication, Hoechst nuclear intensity, 48 h. AID 624296. 350,000 tested, 2.9% active. Potency, µM (highest dose often 46.1 µM), for the others: at the top dose activity, positive = re-replication, most hits filed as activators; also: % of control where 0% means no effect; nearly all actives have a fitted effect of over 50% in size
ELG1 genotox = inducers of genotoxicity in HEK293T ELG1-luciferase cells | Potency, µM (series often up to 46 µM), for inactives: at the top dose activity change, positive = activation, hits mostly activators | HEK293T ELG1-luciferase reporter, luminescence, 16 h | 330,000 tested, 1.3% active; also: % of control where 0% means no effect; nearly all actives have a fitted effect of over 60% in size
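Quantitative HTS format in 1536-well plates. HEK293T ELG1-luciferase reporter cells receive test compound and are incubated 16 hr at 37 °C, 5% CO2; ONE-Glo added, 30 min room temperature, then luminescence read.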
ELG1 DNA repair = ELG1-dependent DNA repair inhibition; 330,000 tested, 2.3% active; HEK293T ELG1-luciferase reporter, luminescence, 16 h; DNA damage induced by 5-fluorouridine; Potency, µM (titrated, usually from 46.1 µM), for inactives: at the highest dose activity change, negative = inhibition, most hits filed as inhibitors; AID 504467; also: % is scaled to controls: 0 for no effect and ±100 for the full control effect; nearly all actives have a fitted effect of over 55% in size
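In this reporter screen, reduction of luminescence relative to DMSO vehicle indicated activity. Compounds and 5-fluorouridine were added together to 2,000 cells per well, incubated for 16 hr at 37 °C, then developed with ONE-Glo.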
AT treatment = candidate therapy for ataxia-telangiectasia; Potency, µM (doses to about 57.5 µM), for the others: top-dose activation, usual class: activators; F2112 A-T fibroblasts, KAP-1 phosphorylation AlphaLISA; neocarzinostatin DNA damage 30 min before lysis; 320,000 tested, 0.19% active; also: % of control where 0% means no effect; nearly all actives have a fitted effect of over 45% in size
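ATM-like activity read as KAP-1 phosphorylation via AlphaLISA donor/acceptor antibody pairs after lysis and 6 hr at 25C. Cells were ATM-null patient fibroblasts (F2112, hTERT), dosed 60 min, then exposed to the DSB inducer NCS for 30 min.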
p53 reactivation = restores transcriptional activity of mutant p53; 320,000 tested, 0.063% active; AID 504706; Potency, µM (series often up to 92.2 µM), for the others: at the top dose activity change, positive = activation, most hits filed as activators; H1299 p53-A138V BP100-luciferase reporter, luminescence, 24 h; also: % of control where 0% means no effect; nearly all actives have a fitted effect of over 45% in size
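p53-null H1299 cells stably carrying temperature-sensitive p53-A138V and a BP100-luciferase reporter were pinned with compounds (4-point, 1:5 series) and held 24 hrs at 37 deg C. Luminescence was read 10 min after detection reagent.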
Numbers without * were called inactive; u = inconclusive; x = no result shown; [ ] = another dose, or the depositor's remark. Calls follow the shape of the dose curve; as a rule, active = well fitted curve in the direction sought with a large enough effect; inconclusive = small, poorly fitted or top-dose-only effect, or another doubt; inactive = no such curve, though single readings can be large; an effect the other way counts as inactive or inconclusive. Potency is read from the fitted curve at half-maximal effect.

SMILES	SW480 rerep	MCF10A rerep	ELG1 genotox	ELG1 DNA repair	AT treatment	p53 reactivation
COC(=O)CCS(=O)(=O)c1nc(-c2ccccc2)cc(C(F)(F)F)n1	u	3.7µM*	-22%	u	-6%	-23%
N/C(=N\OC(=O)c1ccccc1Cl)c1ccccn1	0%	-20%	0.52µM*	u	7%	-6%
Cn1c(SCc2ccon2)nc2ccccc2c1=O	15µM*	8.2µM*	0%	-11%	3%	-1%
COc1ccc(-c2cc(=O)c3ccccc3o2)cc1	-6%	1%	21µM*	u	14%	23%
COc1cc(C(=S)N2CCCC2)ccc1OS(=O)(=O)c1ccc(NC(C)=O)cc1	-10%	-3%	-18%	u	u	-1%
CC12CCC(C(=O)NCc3ccccc3)(OC1=O)C2(C)C (configuration not stated)	-12%	5%	0%	4%	16%	-4%
CC12CCC(C)(O1)C1C(=O)N(c3nccs3)C(=O)C12 (configuration not stated)	3%	1%	x	x	x	x
Cc1ccc(C(=O)NNC(=O)c2cc(C)nc3ccccc23)cc1	-1%	-2%	1%	6%	4%	0%
CN(C)CCCOc1ccc(C(C)(C)c2ccccc2)cc1	-3%	u	-2%	-4%	-2%	3%
Cc1c(C(=O)N2CCCCC2)c(S(=O)(=O)N2CCN(c3ccccc3F)CC2)c(C)n1C	-1%	2%	0%[9.26 µM]	-17%	-5%	-3%
O=C(O)c1cc(N/N=C/C=C/c2ccccc2)ccc1Cl	-8%	21µM*	9.2µM*	u	4%	-7%
O=C1/C(=C\c2ccncc2)CCc2ccccc21	9%	u	-12%	u	20%	u
Cc1cccn2cc(CNc3ccccc3)nc12	-3%	13%	21µM*	u	-6%	u
COc1ccc(S(=O)(=O)Oc2ccc3ccccc3c2)cc1	u	u	14%	u	22%	21%
C#Cc1ccc([C@H]2C=C(C(=O)N3CCN(Cc4ccccc4)CC3)O[C@@H](OCc3ccc(CO)cc3)C2)cc1	9%	u	-10%	u	16%	1%
O=C(C[C@@H]1C/C=C/CC[C@H](Cc2ccc(F)cc2)C(=O)OC[C@@H](Cc2ccccc2)NC1=O)N[C@H](CO)Cc1ccccc1	u	7.3µM*	u	-23%	2%	-7%
COCCn1c(C)cc(C2=NNC(=Nc3ccc(Cl)cc3Cl)SC2)c1C	-3%	0%	-1%	0%	-2%	1%
Cc1ccc(NC(=S)NNC(=S)NC2CCCCC2)cc1	-1%	8%	-20%	-1%	-1%	3%
C#CCOCCOCCOCCNc1nc(N2CCN(C(=O)[C@H]([C@@H](C)CC)n3cc([C@@H](N)CO)nn3)CC2)nc(N2CCN(C(=O)[C@H]([C@@H](C)CC)n3cc([C@@H](N)CO)nn3)CC2)n1	x	x	1%	15%	40µM*	1%
COC(=O)/C(C#N)=C/c1c(N2CCN(c3ccc(OC)cc3)CC2)nc2c(C)cccn2c1=O	-3%	0%	-5%	u	-31%	-4%
CCCOC(=O)c1ccc(N)cc1	2%	8%	x	x	x	x
N#CCSc1nc2ccccc2c(=O)n1C1CCCCC1	0%	-1%	-15%	3%	2%	-2%
COc1ccc([C@H]2CC(=O)C=C(c3cccc4c3sc3ccccc34)C2)cc1OC	-1%	20%	0%	8.2µM*	12%	5%
O=C1NN=C(c2ccccc2)CC1c1ccc(Cl)cc1Cl (configuration not stated)	18µM*	u	-9%	-27%	0%	-1%
Cc1c(C(=O)NC2CCC(C)CC2)oc2ccccc12 (configuration not stated)	-3%	4%	u	u	3%	u
SMILES	SW480 rerep	MCF10A rerep	ELG1 genotox	ELG1 DNA repair	AT treatment	p53 reactivation
CC(=O)c1ccc(N/C=C/C(=O)c2ccc(Br)cc2)cc1	1%	-2%	6.5µM*	u	3%	2%
Cc1csc(SCC(=O)c2c(N)n(CC(C)C)c(=O)n(C)c2=O)n1	-15%	16%	-11%	18µM*	8%	5%
Cc1ccc(S(=O)(=O)N(CC(=O)Nc2ccccc2C(=O)O)c2cccc(Cl)c2C)cc1	x	16µM*	-7%	-24%	3%	1%
CN(Cc1ccccc1)C(=O)c1ccc(S(=O)(=O)N(C)c2ccccc2)cc1	-2%	13%	-2%	-16%	5%	-2%
COc1cc(NC(=O)c2ccc(OCc3c(C)noc3C)c(OC)c2)cc(OC)c1	-4%	12%	5%	21µM*	7%	-13%
CCOc1ccccc1C1C2=C(COC2=O)Nc2cc3c(cc21)OCO3 (configuration not stated)	0.92µM*	u	u	5%	-6%	2%
O=C(CNC(=O)c1ccccc1)N/N=C/c1ccc([N+](=O)[O-])s1	u	u	-17%	6.5µM*	2%	18%
COCCN(C(=O)CC1C(=O)NCCN1CC(c1ccccc1)c1ccccc1)C(C)C (configuration not stated)	-4%	-6%	-3%	-14%	6%[11.5 µM]	-3%
Cn1c(N/N=C/c2cccs2)nc2c1c(=O)n(Cc1ccccc1)c(=O)n2C	44%	-16%	-7%	-6%	5%	-1%
O=C(Nc1cccc(Br)c1)c1ccc(Cl)c(S(=O)(=O)N2CCOCC2)c1	1%	18%	-24%	16µM*	x	-1%
CCOC(=O)Cc1c[nH]c2ccc([N+](=O)[O-])cc12	1%	6%	x	x	x	x
Brc1ccc2ncc3ccccc3c2c1	7%	3%	x	x	x	x
Cn1c(-c2ccc(C=O)s2)nc2ccccc21	-7%	0%	15µM*	u	4%	24%
O=C(c1ccco1)N1CCN(C(=O)c2cnn3c(C(F)(F)F)cc(-c4cccs4)nc23)CC1	1%	0%	-11%	5.8µM*	1%	0%
CC(C)CNc1ncnc2c1sc1nc(N3CCOCC3)c3c(c12)CC(C)(C)OC3	1%	3%	2%	u	4%	12%
Cn1c(=O)c2c(ncn2CC(=O)OCC(=O)Nc2cc(Cl)ccc2C#N)n(C)c1=O	-3%	-2%	0%	2%	18%	-10%
N#CC1=C(N)C(C#N)(C#N)[C@H](c2c(F)cccc2F)[C@H]2CC3(CC=C12)OCCO3	3.3µM*	4.1µM*	5%	u	x	-48%
O=C(CN1CCc2ccccc2C1)Nc1ccccc1N1CCCCCC1	u	13µM*	-3%	-3%	11%	16%
O=c1cc(-c2ccc(F)cc2F)[nH]c2ccccc12	-3%	0%	1%	2%	x	-3%
O=C(NC(=S)N1CCN(c2ccc(O)cc2)CC1)c1cccs1	u	u	2%	13µM*	3%	0%

Screens (PubChem BioAssay)
